Laboratory results from ChEMBL document CHEMBL3433997, “St. Jude Leishmania screening dataset” (2016).

Biological target: Glucose transporter (Leishmania mexicana) (UniProt O61059)
Assay: ST_JUDE_LEISH: Cytotoxicity at 2uM final concentration against transgenic Leishmania Mexicana promastigotes LmGT2 that are glucose transport deficient and complemented with the L. Mexicana glucose transporter 2. Activity is measured by DNA content using SYBR green in vitro
Assay type: functional

| SMILES | inhibition |
| --- | --- |
| Cc1c(C2CCN(CCCCNC(=O)c3ccc(-c4ccc(C#N)cc4)cc3)CC2)c2ccccc2n1CCO | 3.72% |
| CCn1ccc2c(N3CCCS3(=O)=O)cc(C(=O)N[C@@H](Cc3ccccc3)[C@H](O)CNC(C)(C)CCCC(C)C)cc21 | 2.41% |
| COc1ccccc1N1CCN(Cc2c(O)ccc3cc(Br)ccc23)CC1 | 6.16% |
| CC1CCC(C[C@@H](C(=O)N[C@@H](CCC(=O)N2CCCCC2)C(=O)Nc2nccs2)[C@H](C(C)C)N(O)C=O)CC1 (stereo not given in full) | 3.44% |
| COc1ccc(-c2cccc(NC(=O)c3cccc(Cl)c3)c2)cc1CN1CCNCC1 | -0.77% |
| c1cncc(-c2cc(N3CCCCC3)nc(-c3ccncc3)n2)c1 | 4.53% |
| CC(C)Cc1cn(-c2nc(-c3nc4ccccc4[nH]3)cs2)c2ccncc12 | 3.29% |
| CCCCCCCCn1c2c(c(=N)c3c1CCC3)CCC2 | 89.9% |
| COc1ccc(-c2cc(NCc3ccc(-n4ccnc4)cc3)nc(Nc3ccccc3)n2)cc1 | 1.83% |
| CCC(C)Oc1ccc(CCCON2C(N)=NC(N)=NC2(C)C)cc1 (stereo not given) | 13.8% |
| COC(=O)C1=C(C)NC2=C(C(=O)CC(c3ccc(OC)c(OC)c3)C2)C1c1cccc(O)c1 (stereo not given) | 3.82% |
| CO/C(=C\C=C\c1cc2cc(Cl)ccc2[nH]1)C(=O)NCCCN1CCN(c2cc(Cl)ccc2OC)CC1 | -1.6% |
| CCOc1cc(CC)ccc1C1CCN(CCN2CCC(CNC(=O)c3ccc(-c4ccc(C#N)cc4)cc3)CC2)CC1 | 13.1% |
| O=S(=O)(NC1CCCCN(Cc2ccccc2O)C1)c1ccc(C(F)(F)F)cc1 (stereo not given) | 0.86% |
| CN(C)c1ccc(NC(=O)Nc2ccnc3ccccc23)cc1Br | 6.85% |
